Measurements from PubChem BioAssay.
For some assays here: Entries with a potency or affinity are not part of this list. Activity calls are given as the source filed them.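 Rule for the calls, unless noted: active = fluorescence ratio normalized to control raised more than 50% in primary screen plus both repeat runs; inactive = the rest.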

What was measured:
[1] = system: TRPC4 beta (transient receptor potential cation channel C4), mouse; test: TRPC4 cation channel opening, retest – cell-based, Fluo4 calcium, HEK293 TRPC4beta/mu-opioid, duplicates, 10 µM, confirmation (AID 2426); settings: Fluo4 calcium fluorescence, at 10 µM; stronger effect = higher value
[2] = system: transient receptor potential cation channel C4 beta (TRPC4), mouse; test: TRPC4 cation channel opening, second retest – cell-based, second round, Fluo4, HEK293 TRPC4beta/mu-opioid, 1 µM, confirmation (AID 2461;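 active = primary screen active and over 50% activation in each of two duplicate runs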); settings: Fluo4 calcium fluorescence, at 1 µM; stronger effect = higher value
[3] = system: TRPC4 (transient receptor potential cation channel C4 beta), mouse; test: potentiation of DAMGO EC20 TRPC4 response – cell-based, second round, Fluo-4, HEK293 TRPC4beta/mu-opioid, 1 µM, confirmation (AID 2554;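 active = primary screen hit whose fluorescence ratio, in both repeats, exceeds the weak agonist control mean by 3 SD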); settings: DAMGO EC20, Fluo-4 calcium flux, at 1 µM; stronger effect = higher value
[4] = system: TRPC4 beta (transient receptor potential cation channel C4), mouse; test: potentiation of DAMGO EC20 TRPC4 response – cell-based, Fluo-4, HEK293 TRPC4beta/mu-opioid, confirmation (AID 2555;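 active = primary screen hit whose calcium fluorescence ratio, in both repeats, exceeds the weak agonist control mean by 3 SD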); settings: DAMGO EC20, Fluo-4 calcium flux, at 10 µM; stronger effect = higher value
[5] = biological target: Short transient receptor potential channel 4 (Mus musculus) (UniProt Q9QUQ5); test: blockers of DAMGO-evoked TRPC4 calcium flux – cell-based, Fluo4, HEK293 TRPC4beta/mu-opioid, confirmation (AID 2636;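 active = calcium signal cut by more than 3 SD below the full-agonist control yet still positive, in both repeats and the earlier primary screen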); settings: at 10 µM; stronger effect = higher value
[6] = biological target: Short transient receptor potential channel 4 (Mus musculus) (UniProt Q9QUQ5); test: blockers of DAMGO-evoked TRPC4 calcium flux – cell-based, second round, Fluo4, HEK293 TRPC4beta/mu-opioid, 1 µM, confirmation (AID 2637;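 active = calcium signal ratio cut to more than 3 SD under the fully stimulated control mean yet still positive, in both repeats and the primary screen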;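 for inhibition: percent of integrated ratio relative to wells lacking test compound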); settings: at 1 µM; stronger effect = higher value
[7] = biological target: Short transient receptor potential channel 4 (Mus musculus) (UniProt Q9QUQ5); test: calcium entry via TRPC4 opening agents – cell-based, HEK293 TRPC4/mu-opioid, Fluo-4 calcium, dose response (AID 434937;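 active = primary screen activator hit with a dose response curve and TRPC4 channel activation at any tested dose; inactive = no activation, no dose response, or not a primary hit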)
[8] = biological target: Short transient receptor potential channel 4 (Mus musculus) (UniProt Q9QUQ5); test: potentiation of DAMGO-evoked TRPC4 calcium signal – cell-based, HEK293 TRPC4/mu-opioid, Fluo-4 calcium, EC20 DAMGO, dose response (AID 434941;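 active = earlier screen potentiator hit that boosts the TRPC4 ion channel at some dose, with a dose response; inactive = no potentiation, no dose response, or not a prior hit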;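 note: calcium entry triggered by an EC20 dose of DAMGO at the co-expressed mu-opioid receptor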)
[9] = biological target: Short transient receptor potential channel 6 (Mus musculus) (UniProt Q61143); test: TRPC6 blockade by TRPC4 inhibitor hits – cell-based, HEK293, membrane potential dye, duplicate, selectivity assay for TRPC4 inhibitor project, confirmation (AID 434948;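 active = active in primary screen and both duplicates, each dropping signal beyond three positive-control SD with fluorescence still positive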); settings: HEK293 TRPC6, membrane potential dye fluorescence, at 10 µM, stimulated with maximal-effect acetylcholine; stronger effect = higher value
[10] = biological target: Short transient receptor potential channel 6 (Mus musculus) (UniProt Q61143); test: TRPC6 opening by TRPC4 activator hits – cell-based, HEK293, membrane potential dye, duplicate, selectivity assay for TRPC4 activator project, confirmation (AID 434950;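 active = membrane potential signal rise above negative control mean plus 3 SD in both duplicates, also active in the earlier TRPC4 screen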); settings: HEK293 TRPC6, membrane potential fluorescence, at 10 µM; activation: stronger effect = higher value; outcome: activation
[11] = biological target: Short transient receptor potential channel 6 (Mus musculus) (UniProt Q61143); test: positive modulators of mouse TRPC6 channel – HEK293 cells, membrane potential dye, duplicate, selectivity assay for TRPC4 potentiator project, confirmation (AID 434952;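 active = compound raising the membrane signal above positive-control mean plus 3 SD in both repeats, and a primary screen hit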); settings: HEK293 TRPC6, membrane potential dye fluorescence, at 10 µM, maximal acetylcholine added after compound; stronger effect = higher value
[12] = biological target: Short transient receptor potential channel 4 (Mus musculus) (UniProt Q9QUQ5); test: calcium flux activators in TRPC4/5HT1a cells, counter-screen for TRPC4 activator project, cell-based, second counter screen, HEK293 TRPC4/5HT1a, Fluo-4 (AID 434977;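 active = calcium signal rise above buffer-control mean plus 5 SD in both duplicates, and also a hit in the primary screen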); settings: Fluo-4 calcium flux, at 10 µM; stronger effect = higher value
[13] = serotonin-gated TRPC4 signal block – cell-based, second counter screen, HEK293 TRPC4/5HT1a, Fluo-4, counter-screen for TRPC4 inhibitor project, confirmation (AID 434978;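 active = primary screen active whose calcium signal fell more than 3 SD beyond the full-serotonin control mean in both duplicate plates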;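 for outcome: serotonin given first at submaximal then at maximal dose after compound preincubation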); settings: Fluo-4 calcium flux, at 10 µM, serotonin added to trigger calcium flux; stronger effect = higher value
[14] = system: TRPC4 (mouse), co-expressed with 5HT1a in HEK293; test: enhancement of serotonin-evoked TRPC4 response – cell-based, second counter screen, HEK293 TRPC4/5HT1a, Fluo-4, counter-screen for TRPC4 potentiator project, confirmation (AID 434979;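 active = signal rise over 3 SD above mean of control wells given weak agonist, in both repeats and first screen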); settings: Fluo-4 calcium flux, at 10 µM, serotonin added at its EC20 dose; stronger effect = higher value
[15] = nonspecific calcium rise without TRPC4 – cell-based, HEK293 mu-opioid receptor line, counter-screen for TRPC4 activator project, confirmation (AID 449723;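 active = hit in primary screen, with calcium signal over 5 SD above buffer well mean in both duplicates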;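 note: counter screen cells carry the mu-opioid receptor alone and lack TRPC4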); settings: HEK293 mu-opioid cells, Fluo-4 calcium fluorescence, at 10 µM; stronger effect = higher value
[16] = nonspecific potentiation of DAMGO calcium response – cell-based, HEK293 mu-opioid receptor line, counter-screen for TRPC4 allosteric potentiator project, confirmation (AID 449724;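 active = calcium signal rise more than 3 SD above the low-dose agonist control mean, in both duplicate plates and the primary screen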); settings: HEK293 mu-opioid receptor cells, Fluo-4 calcium flux, at 10 µM, compound added before EC20 DAMGO stimulus; stronger effect = higher value

Measured: inhibition

Sequence of Short transient receptor potential channel 4 (Mus musculus) (Q9QUQ5 whole entry, looked up): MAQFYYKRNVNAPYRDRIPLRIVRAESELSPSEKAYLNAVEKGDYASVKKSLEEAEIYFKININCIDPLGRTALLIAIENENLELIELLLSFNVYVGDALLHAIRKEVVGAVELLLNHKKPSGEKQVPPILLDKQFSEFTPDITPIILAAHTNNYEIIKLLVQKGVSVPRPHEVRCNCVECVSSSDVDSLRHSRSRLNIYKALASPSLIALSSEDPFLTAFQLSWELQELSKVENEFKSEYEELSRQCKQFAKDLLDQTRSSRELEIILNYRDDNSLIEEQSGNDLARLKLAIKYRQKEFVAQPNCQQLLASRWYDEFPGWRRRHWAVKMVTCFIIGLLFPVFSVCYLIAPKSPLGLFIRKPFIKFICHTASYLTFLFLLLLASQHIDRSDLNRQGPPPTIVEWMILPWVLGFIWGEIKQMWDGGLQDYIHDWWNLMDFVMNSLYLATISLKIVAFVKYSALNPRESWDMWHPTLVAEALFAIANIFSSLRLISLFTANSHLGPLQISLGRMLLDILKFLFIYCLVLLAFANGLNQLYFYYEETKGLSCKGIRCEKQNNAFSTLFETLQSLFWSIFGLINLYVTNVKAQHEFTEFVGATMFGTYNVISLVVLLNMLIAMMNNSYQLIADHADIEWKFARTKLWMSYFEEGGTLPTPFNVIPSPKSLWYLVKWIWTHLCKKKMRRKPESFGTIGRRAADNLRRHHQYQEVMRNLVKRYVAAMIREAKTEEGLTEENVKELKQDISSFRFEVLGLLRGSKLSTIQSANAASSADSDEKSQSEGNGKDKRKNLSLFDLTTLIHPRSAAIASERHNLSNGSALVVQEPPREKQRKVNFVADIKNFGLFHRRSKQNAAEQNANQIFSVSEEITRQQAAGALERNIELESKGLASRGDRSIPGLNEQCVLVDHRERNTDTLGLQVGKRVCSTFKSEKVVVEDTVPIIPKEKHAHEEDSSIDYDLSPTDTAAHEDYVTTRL
Sequence of Short transient receptor potential channel 6 (Mus musculus) (Q61143 whole entry, looked up): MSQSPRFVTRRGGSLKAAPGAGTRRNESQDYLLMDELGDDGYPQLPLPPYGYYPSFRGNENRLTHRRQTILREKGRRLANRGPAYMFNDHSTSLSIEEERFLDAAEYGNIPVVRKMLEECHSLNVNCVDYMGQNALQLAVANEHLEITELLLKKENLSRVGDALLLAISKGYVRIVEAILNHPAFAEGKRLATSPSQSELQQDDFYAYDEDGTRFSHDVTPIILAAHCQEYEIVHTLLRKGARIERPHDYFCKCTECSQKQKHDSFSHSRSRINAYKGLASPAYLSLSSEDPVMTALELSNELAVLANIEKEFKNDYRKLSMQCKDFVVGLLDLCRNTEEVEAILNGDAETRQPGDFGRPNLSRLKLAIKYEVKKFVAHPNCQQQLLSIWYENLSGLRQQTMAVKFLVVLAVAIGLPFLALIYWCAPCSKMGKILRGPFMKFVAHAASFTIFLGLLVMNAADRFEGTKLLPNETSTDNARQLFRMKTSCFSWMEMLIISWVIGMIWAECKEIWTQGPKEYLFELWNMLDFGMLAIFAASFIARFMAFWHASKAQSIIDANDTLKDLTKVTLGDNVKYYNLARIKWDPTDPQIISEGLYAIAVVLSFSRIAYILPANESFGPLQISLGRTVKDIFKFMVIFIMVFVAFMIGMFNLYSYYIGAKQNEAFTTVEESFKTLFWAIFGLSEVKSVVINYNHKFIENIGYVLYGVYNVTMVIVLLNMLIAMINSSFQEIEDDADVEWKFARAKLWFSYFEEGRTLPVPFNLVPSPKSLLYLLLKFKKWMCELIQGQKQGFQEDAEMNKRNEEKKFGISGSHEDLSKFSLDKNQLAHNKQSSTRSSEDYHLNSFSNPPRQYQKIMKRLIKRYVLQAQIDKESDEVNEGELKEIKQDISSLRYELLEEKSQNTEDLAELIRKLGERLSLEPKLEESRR

Cc1cccc(C)c1N1CCc2cn[nH]c21
active: [5] 84% | [13] 31.5%
inactive: all other assays above

Cc1ccc(Cn2c(=N)n(CC(O)c3ccco3)c3ccccc32)cc1 (centres undefined)
active: [5] 94% | [6] 63% | [9] 37% | [13] 17.1%
inactive: all other assays above

O=C(NCCN1CCOCC1)c1ccc2c(c1)N(Cc1ccc(F)cc1)C(=O)CS2
inactive: all assays above

Cc1ccc2c(c1)N(C(=O)CCC(=O)Nc1ccccc1Cl)CC(C)O2 (centres undefined)
active: [5] 73%
inactive: all other assays above

COc1nc(N=C(N)N)nc2ccc(C)cc12
active: [5] 96% | [9] 46.5% | [13] 21.1%
inactive: all other assays above

COc1cc(C(F)(F)F)nc2c(Br)c(C(C)(C)C)nn12
active: [5] 92% | [6] 65% | [13] 35.3%
inactive: all other assays above

O=C(Cc1ccccc1)Nc1ccccc1Sc1ccccc1
active: [5] 86% | [13] 40.9%
inactive: all other assays above

Cc1cc(Cl)c2oc(C(=O)N(C)Cc3nccn3C)c(C)c2c1
active: [5] 84%
inactive: all other assays above

CCN(CC)CCN(C(=O)c1ccccc1OC)c1nc2ccc(F)cc2s1
active: [5] 84%
inactive: all other assays above

Cc1ccc(C)c2[nH]c(=O)c(CN(Cc3nnnn3C3CCCCC3)CC3CCCO3)cc12 (centres undefined)
active: [5] 78% | [13] 33%
inactive: all other assays above

Nc1c2c(nc3ccccc13)N(c1ccccc1)CC2
active: [5] 77% | [9] 26% | [13] 31.2%
inactive: all other assays above

Cc1ccc2nc3c(c(N)c2c1)CCN3C
active: [5] 90% | [6] 51% | [9] 35.5% | [13] 15.4%
inactive: all other assays above

O=C(Cc1cccc2ccccc12)Nc1ccc(Br)cc1C(=O)O
active: [5] 89% | [13] 28.9%
inactive: all other assays above

Cc1ccc(O)c(Sc2cc(C)ccc2O)c1
active: [5] 97% | [9] 44.5% | [13] 13.7%
inactive: all other assays above

Cc1ccc(NC(=O)c2cc(N3C(=O)C=CC3=O)ccc2N2CCOCC2)cc1
active: [5] 91% | [6] 38% | [13] 34.6%
inactive: all other assays above

Cc1ccc(Sc2ccc(CO)cc2[N+](=O)[O-])cc1
active: [5] 98% | [13] 7.78%
inactive: all other assays above

COc1ccc(Nc2c3c(nc4ccccc24)CCC3)cc1
active: [5] 98% | [13] 22.1%
inactive: all other assays above

CCCn1c(=O)c2ccccc2n2c(SCCOc3ccccc3)nnc12
active: [5] 67% | [13] 37.4%
inactive: all other assays above

Clc1ccccc1CSc1nc2ccncc2[nH]1
active: [5] 99%
inactive: all other assays above

Cc1cccc2nc(CSc3ccc(Cl)cc3)cn12
active: [5] 90% | [6] 52% | [13] 21.9%
inactive: all other assays above

Cc1oc(-c2ccoc2)nc1CN(Cc1ccccc1)CC1CC1
active: [5] 95%
inactive: all other assays above

CN(C)C(CNC(=O)c1cccc(C(F)(F)F)c1)c1ccco1 (centres undefined)
active: [5] 67% | [6] 69%
inactive: all other assays above

CCOC(=O)c1oc2ccccc2c1CN1CCCCC1
active: [5] 91% | [13] 34.9%
inactive: all other assays above

C/C(CC(=O)N(C(C)C)C(C)C)=N\NC(=O)COc1ccc(Cl)cc1Cl
active: [5] 83%
inactive: all other assays above

Cc1ccc2nc(C)cc(Nc3ccc4c(c3)OCCO4)c2c1
active: [5] 90% | [9] 50%
inactive: all other assays above

CC(C)=CCN1CCN(Cc2cccc3nonc23)CC1CCO (centres undefined)
active: [5] 91% | [13] 33.3%
inactive: all other assays above

COCCCNc1cc(C)nc2ccccc12
active: [5] 94% | [9] 50.5%
inactive: all other assays above

NS(=O)(=O)c1ccc(CCNCc2ccccc2OCc2ccc(Cl)cc2)cc1
active: [5] 87% | [6] 54% | [13] 31.3%
inactive: all other assays above

OC1(c2cccs2)CN(c2ccc(Cl)cc2)C2=[N+]1CCCC2 (centres undefined)
active: [5] 72% | [13] 35.1%
inactive: all other assays above
